Results reported in PubChem BioAssay.
“And” between values parts separate entries of the source, which are not always exact repeats. Equal values may be shown once. For some of these results: Measured potencies and affinities stand elsewhere. The source made the active and inactive calls.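 Rule for the calls, unless noted: active = normalized viability below 100% at a tested concentration; inactive = the rest.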

Columns and labels:
[1] = compounds altering circadian rhythm period length – cell-based, LOPAC library, luminescence reporter (AID 2774; call rule not given here;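 note: values are relative to mean of DMSO wells on each plate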); details: circadian reporter cells, at 7 µM, actives lie on both sides
[2] = test system: Hepatitis C virus NS3 helicase; assay: blockers of NS3h binding to ssDNA – biochemical, fluorescence polarization, LOPAC1280 library, primary screen (AID 687035; in the data active = inhibition above about 37%); details: Purified HCV NS3 helicase, Cy5-dT15 ssDNA binding fluorescence polarization; stronger effect = higher value; concentration not given here
[3] = molecular target: 6-phosphogluconate dehydrogenase, decarboxylating (Homo sapiens) (UniProt P52209); assay: inhibition of human phosphogluconate dehydrogenase – biochemical, recombinant enzyme, NADPH absorbance, primary screen (AID 1159550;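 active = at least 20% inhibition of 6-phosphogluconate dehydrogenase activity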); details: recombinant 6PGD, NADPH absorbance 341 nm; at 10 µM; stronger effect = higher value
6-phosphogluconate dehydrogenase, decarboxylating (Homo sapiens), sequence (P52209 whole entry, looked up): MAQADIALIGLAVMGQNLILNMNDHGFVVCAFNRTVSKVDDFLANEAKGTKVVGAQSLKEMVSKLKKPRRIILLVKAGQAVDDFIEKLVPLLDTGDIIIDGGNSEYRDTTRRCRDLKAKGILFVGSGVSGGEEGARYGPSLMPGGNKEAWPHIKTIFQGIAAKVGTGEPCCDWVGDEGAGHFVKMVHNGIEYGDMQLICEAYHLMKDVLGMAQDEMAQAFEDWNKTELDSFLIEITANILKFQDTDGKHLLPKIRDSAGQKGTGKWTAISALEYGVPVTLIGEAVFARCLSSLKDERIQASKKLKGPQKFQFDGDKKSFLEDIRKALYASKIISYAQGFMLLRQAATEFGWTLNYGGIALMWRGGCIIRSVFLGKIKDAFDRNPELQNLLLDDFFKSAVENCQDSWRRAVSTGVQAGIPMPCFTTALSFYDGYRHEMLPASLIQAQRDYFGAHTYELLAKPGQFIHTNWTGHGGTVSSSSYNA

[4] = EMT-state selective cytotoxicity in co-culture – imaging, PC-3E GFP, TEM4-18 mCherry, primary screen (AID 1345086;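 active = compounds killing one labelled cell type while sparing the other, by normalised counts and ratio limits, not self-fluorescent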;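 for all read-outs here: cells exposed to compound for 72 h before imaging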;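 for red/green cell ratio (normalised): normalised mesenchymal count divided by normalised epithelial count so high means epithelial killing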); details: PC-3E GFP / TEM4-18 mCherry co-culture, imaging cell counts, at 1 µM; for red/green cell ratio (normalised): actives lie on both sides, counts scaled to control wells, 1 = unselective
[5] = viability loss with induced miR-34 in A549 – imaging, A549 dox-inducible miR-34, nuclei and caspase counts, primary screen (AID 1347080;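 active = compounds whose cell count with miR-34 switched on is under 0.7 times the count with it off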); details: A549 miR-34 inducible, Hoechst nuclei count, 48 h
[6] = blockers of cellular phospholipid synthesis – cell-based, LOPAC library, screen 4, primary screen (AID 1347384; call rule not given here); details: animal cells, phospholipid biosynthesis inhibition screen; at 10 µM
[7] = MELAS cybrid and Rieske KO viability enhancers – cell-based, MELAS cybrids, Rieske KO mouse fibroblasts, CellTiter-Glo, primary screen (AID 1508586;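 active = mean z-score across replicates of 1.96 or higher in either the MELAS or the Rieske mutant cell line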;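 note: z relative to plate mean and SD of compound and empty wells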); details: low glucose
[8] = drug combination growth inhibition, ovarian cancer – cell-based, oncology-focused library, rucaparib conditional, profiling panel (AID 1508598); details: patient-derived ovarian cancer cells, CellTiter-Glo viability, 144 h, stronger effect = lower value
[9] = molecular target: Mitogen-activated protein kinase 7 (Homo sapiens) (UniProt Q13164); assay: Gal4-ERK5 driven luciferase induction – cell-based, HTS, primary screen (AID 1508626;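 active = luciferase signal above three times the same-plate solvent-only control wells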;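 note: luciferase driven by Gal4-ERK5 fusion binding five Gal4 sites before minimal TATA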); details: HeLa Gal4-ERK5 transactivation, 18 h, at 5 µM, stronger effect = higher value
Mitogen-activated protein kinase 7 (Homo sapiens), sequence (Q13164 whole entry, looked up, the tested form may be a part): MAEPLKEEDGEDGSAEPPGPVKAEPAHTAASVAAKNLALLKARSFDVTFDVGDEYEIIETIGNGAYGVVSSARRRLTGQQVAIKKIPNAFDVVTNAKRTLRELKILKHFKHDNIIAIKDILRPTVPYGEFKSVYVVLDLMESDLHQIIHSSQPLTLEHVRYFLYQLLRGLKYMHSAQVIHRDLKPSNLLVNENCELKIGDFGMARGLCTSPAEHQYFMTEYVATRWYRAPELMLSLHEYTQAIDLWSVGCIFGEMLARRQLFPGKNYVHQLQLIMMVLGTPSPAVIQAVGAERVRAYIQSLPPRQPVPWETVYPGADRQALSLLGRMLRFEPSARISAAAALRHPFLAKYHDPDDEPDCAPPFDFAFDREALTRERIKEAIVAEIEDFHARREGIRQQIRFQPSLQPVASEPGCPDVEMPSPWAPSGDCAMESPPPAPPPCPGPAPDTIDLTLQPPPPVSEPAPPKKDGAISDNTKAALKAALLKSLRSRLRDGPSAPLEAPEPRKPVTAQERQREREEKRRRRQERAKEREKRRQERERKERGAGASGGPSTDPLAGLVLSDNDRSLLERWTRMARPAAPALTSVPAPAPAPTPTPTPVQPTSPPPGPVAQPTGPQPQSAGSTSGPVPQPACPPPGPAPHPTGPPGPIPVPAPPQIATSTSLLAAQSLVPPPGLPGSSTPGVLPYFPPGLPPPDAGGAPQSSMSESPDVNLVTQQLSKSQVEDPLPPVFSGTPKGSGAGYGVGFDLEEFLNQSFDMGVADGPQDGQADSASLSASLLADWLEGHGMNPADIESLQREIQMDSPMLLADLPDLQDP

[10] = galactose survival enhancers in mitochondrial complex I cybrids – cell-based, galactose medium, ATP luminescence, primary screen (AID 1645843;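 active = z-score of at least 1.8 in each of two replicates, scored against plate mean and spread of sample wells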;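 note: positive z means more ATP and so rescue of galactose-driven cybrid death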); details: complex I mutant cybrid cells, 72 h, stronger effect = higher value
[11] = blockers of polyQ-driven CASP3 activation – cell-based (AID 1583); details: polyglutamine-induced caspase-3 activation, cell assay; stronger effect = higher value;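 tested at 10 µM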
[12] = yeast 75Q aggregation reduction – 75Q-TubU reporter (AID 1593); details: Yeast 75Q polyglutamine aggregation reporter
[13] = restoration of touch response, mutant HTT neurons – whole organism, C. elegans mechanosensory neurons, N-terminal huntingtin (AID 1599); details: C. elegans polyQ-huntingtin mechanosensory neurons, stronger effect = higher value
[14] = blockers of cytochrome c efflux from mitochondria – biochemical, purified mitochondria (AID 1603); details: stronger effect = lower value;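 note: mouse liver mitochondria challenged with calcium chloride; signal normalized to the plate average as 100%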
[15] = polyglutamine aggregate formation blockers (AID 1604); details: polyglutamine-induced protein aggregation inhibition assay; stronger effect = higher value; tested at 2.5 µM
[16] = glutamate transport activators, MN-1 cells, MN-1 cell line (AID 1612); details: MN-1 motor neuron cells, stronger effect = higher value;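 note: tested at 1 µM final; 0% = mean of DMSO vehicle wells on each plate; positive means more glutamate uptake than control and negative means less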
[17] = GFP-Q80 aggregate reduction, neuronal-like cells, cell-based, NGF-treated PC12, GFPQ80 (AID 1614); details: PC12 NGF-treated GFP-polyQ80 inclusion reduction;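 note: lower means fewer inclusions and 0 means no inclusions at all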
[18] = 75Q-TubH aggregate inhibition, S. cerevisiae, yeast (AID 1616); details: S. cerevisiae 75Q-TubH polyglutamine aggregation suppression; stronger effect = higher value
[19] = molecular target: NAD(+) hydrolase SARM1 (Homo sapiens) (UniProt Q6SZW1); assay: blocking NAD cleavage by SARM1 SAM-TIR – cell lysate, NAD-Glo luminescence (AID 1508614;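 active = compound whose remaining NAD level is above about 45 nM, limit read from the data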;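 note: higher remaining NAD means stronger inhibition of SARM1 NADase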); details: SAM-TIR HEK293T lysate NADase, at 1 µM, stronger effect = higher value
NAD(+) hydrolase SARM1 (Homo sapiens), sequence (Q6SZW1 whole entry, looked up): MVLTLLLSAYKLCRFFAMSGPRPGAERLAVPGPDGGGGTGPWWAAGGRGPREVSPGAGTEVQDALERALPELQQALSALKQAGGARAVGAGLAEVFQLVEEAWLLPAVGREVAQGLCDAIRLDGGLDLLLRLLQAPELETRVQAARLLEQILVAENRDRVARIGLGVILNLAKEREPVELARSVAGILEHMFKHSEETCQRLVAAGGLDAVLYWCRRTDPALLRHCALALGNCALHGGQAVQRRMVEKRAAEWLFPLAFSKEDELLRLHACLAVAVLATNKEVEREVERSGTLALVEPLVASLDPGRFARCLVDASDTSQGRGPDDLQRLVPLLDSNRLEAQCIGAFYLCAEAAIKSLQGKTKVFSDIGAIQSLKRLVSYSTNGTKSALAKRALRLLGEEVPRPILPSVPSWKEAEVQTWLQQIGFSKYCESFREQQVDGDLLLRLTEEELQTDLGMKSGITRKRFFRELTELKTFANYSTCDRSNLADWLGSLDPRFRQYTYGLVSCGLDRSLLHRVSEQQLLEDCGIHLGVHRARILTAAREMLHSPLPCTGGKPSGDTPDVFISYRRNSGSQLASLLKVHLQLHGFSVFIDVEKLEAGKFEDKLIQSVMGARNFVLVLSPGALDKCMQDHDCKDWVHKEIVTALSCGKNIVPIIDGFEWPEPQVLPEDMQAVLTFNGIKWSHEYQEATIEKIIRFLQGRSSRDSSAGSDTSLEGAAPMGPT

[20] = P. berghei load reduction in hepatocytes – cell-based, HepG2, luciferase luminescence, HepG2 viability, primary screen (AID 624349; in the data active = parasite load remaining mostly below about 12%, no sharp cut-off; inactive = mostly above about 10%;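 note: 100% = mean of DMSO negative control wells on the same plate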); details: P. berghei liver stage in HepG2, luciferase luminescence, concentration not given here; parasite load remaining: stronger effect = lower value; viability: measured here: HepG2 viability without parasites
[21] = measured here: epithelial PC-3E GFP cell survival
[22] = measured here: mesenchymal TEM4-18 mCherry cell survival
[23] = stronger effect = lower value, cell number ratio, induced over uninduced
[24] = measured here: relative caspase fold change +Dox/-Dox
[25] = measured here: total cells with miR-34 induction, stronger effect = lower value
[26] = measured here: total cells without miR-34 induction
[27] = MELAS cybrid survival, CellTiter-Glo 48 h, stronger effect = higher value
[28] = Rieske KO mouse fibroblast survival, CellTiter-Glo 72 h

O=C(CCc1ccc(O)cc1)c1c(O)cc(O)cc1O
period change [1]: 0.135 h (inactive)
inhibition [2]: -4% (inactive)
inhibition [3]: 4.36% (inactive)
red/green cell ratio (normalised) [4]: 1.14 (inactive)
normalised cell number [4, 21]: 0.95
normalised cell number [4, 22]: 1.08
fold change [5, 23]: 1 (inactive) and 0.951 (inactive)
fold change [5, 24]: 1.21 and 0.641
cell count [5, 25]: 10100 and 9910
cell count [5, 26]: 10100 and 10400
outcome [6]: inactive
z-score [7, 27]: -0.355 (inactive)
z-score [7, 28]: 0.489
viability ([8]; at 0.000305 µM, OCI-C5x cells, with rucaparib 10 µM, 100% = cells with rucaparib alone): 108% (inactive)
viability ([8]; at 0.000305 µM, OCI-C5x cells, without rucaparib): 119% (inactive)
viability ([8]; at 0.000305 µM, OCI-P5x cells, with rucaparib 20 µM, 100% = cells with rucaparib alone): 96.8% (active)
viability ([8]; at 0.000305 µM, OCI-P5x cells, without rucaparib): 97% (active)
viability ([8]; at 0.00122 µM, OCI-C5x cells, with rucaparib 10 µM, 100% = cells with rucaparib alone): 115% (inactive)
viability ([8]; at 0.00122 µM, OCI-C5x cells, without rucaparib): 108% (inactive)
viability ([8]; at 0.00122 µM, OCI-P5x cells, with rucaparib 20 µM, 100% = cells with rucaparib alone): 95.8% (active)
viability ([8]; at 0.00122 µM, OCI-P5x cells, without rucaparib): 99.2% (active)
viability ([8]; at 0.00488 µM, OCI-C5x cells, with rucaparib 10 µM, 100% = cells with rucaparib alone): 122% (inactive)
viability ([8]; at 0.00488 µM, OCI-C5x cells, without rucaparib): 115% (inactive)
viability ([8]; at 0.00488 µM, OCI-P5x cells, with rucaparib 20 µM, 100% = cells with rucaparib alone): 103% (inactive)
viability ([8]; at 0.00488 µM, OCI-P5x cells, without rucaparib): 104% (inactive)
viability ([8]; at 0.0195 µM, OCI-C5x cells, with rucaparib 10 µM, 100% = cells with rucaparib alone): 110% (inactive)
viability ([8]; at 0.0195 µM, OCI-C5x cells, without rucaparib): 123% (inactive)
viability ([8]; at 0.0195 µM, OCI-P5x cells, with rucaparib 20 µM, 100% = cells with rucaparib alone): 104% (inactive)
viability ([8]; at 0.0195 µM, OCI-P5x cells, without rucaparib): 110% (inactive)
viability ([8]; at 0.0781 µM, OCI-C5x cells, with rucaparib 10 µM, 100% = cells with rucaparib alone): 116% (inactive)
viability ([8]; at 0.0781 µM, OCI-C5x cells, without rucaparib): 121% (inactive)
viability ([8]; at 0.0781 µM, OCI-P5x cells, with rucaparib 20 µM, 100% = cells with rucaparib alone): 104% (inactive)
viability ([8]; at 0.0781 µM, OCI-P5x cells, without rucaparib): 109% (inactive)
viability ([8]; at 0.313 µM, OCI-C5x cells, with rucaparib 10 µM, 100% = cells with rucaparib alone): 115% (inactive)
viability ([8]; at 0.313 µM, OCI-C5x cells, without rucaparib): 117% (inactive)
viability ([8]; at 0.313 µM, OCI-P5x cells, with rucaparib 20 µM, 100% = cells with rucaparib alone): 109% (inactive)
viability ([8]; at 0.313 µM, OCI-P5x cells, without rucaparib): 113% (inactive)
viability ([8]; at 1.25 µM, OCI-C5x cells, with rucaparib 10 µM, 100% = cells with rucaparib alone): 105% (inactive)
viability ([8]; at 1.25 µM, OCI-C5x cells, without rucaparib): 125% (inactive)
viability ([8]; at 1.25 µM, OCI-P5x cells, with rucaparib 20 µM, 100% = cells with rucaparib alone): 97.8% (active)
viability ([8]; at 1.25 µM, OCI-P5x cells, without rucaparib): 110% (inactive)
viability ([8]; at 5 µM, OCI-C5x cells, with rucaparib 10 µM, 100% = cells with rucaparib alone): 109% (inactive)
viability ([8]; at 5 µM, OCI-C5x cells, without rucaparib): 132% (inactive)
viability ([8]; at 5 µM, OCI-P5x cells, with rucaparib 20 µM, 100% = cells with rucaparib alone): 108% (inactive)
viability ([8]; at 5 µM, OCI-P5x cells, without rucaparib): 111% (inactive)
luciferase signal [9]: 60 AU (inactive)
z-score [10]: 1.71 (inactive)

CN(C)CCN(Cc1cccs1)c1ccccn1
inhibition [11]: 23.7%
score [12]: 1.21
rescue above control [13]: -13.2
cytochrome c release ratio [14]: 0.66
inhibition of aggregation [15]: 81.4%
glutamate uptake change [16]: -6.5%
inclusion score [17]: 2
aggregation suppression score [18]: 1.19
period change [1]: 0.21 h (inactive)
inhibition [2]: -1% (inactive)
inhibition [3]: 15.9% (inactive)
red/green cell ratio (normalised) [4]: 1.12 (inactive)
normalised cell number [4, 21]: 1.1
normalised cell number [4, 22]: 1.22
fold change [5, 23]: 1.16 (inactive) and 0.855 (inactive) and 0.861 (inactive)
fold change [5, 24]: 0.908 and 1.23 and 2.97
cell count [5, 25]: 11200 and 8440 and 11600
cell count [5, 26]: 9630 and 9870 and 13500
outcome [6]: inactive
z-score [7, 27]: 0.365 (inactive)
z-score [7, 28]: -0.164
remaining NAD [19]: 10 nM (inactive)
luciferase signal [9]: 36 AU (inactive)
z-score [10]: 0.215 (inactive)

CCn1nc(C(=O)O)c(=O)c2cc3c(cc21)OCO3
inhibition [11]: 20.5%
score [12]: 0.7
rescue above control [13]: 3.16
cytochrome c release ratio [14]: 0.93
inhibition of aggregation [15]: 18.2%
glutamate uptake change [16]: -5.25%
inclusion score [17]: 2
aggregation suppression score [18]: 0.697
period change [1]: 0.04 h (inactive)
parasite load remaining [20]: 87.3% (inactive) and 66.8% (inactive)
viability [20]: 99.6% and 76.9% and 91.7%
inhibition [2]: -4% (inactive)
inhibition [3]: 6.67% (inactive)
red/green cell ratio (normalised) [4]: 1.25 (inactive)
normalised cell number [4, 21]: 1.11
normalised cell number [4, 22]: 1.38
fold change [5, 23]: 0.983 (inactive) and 0.931 (inactive) and 0.893 (inactive)
fold change [5, 24]: 1.81 and 0.999 and 1.16
cell count [5, 25]: 10100 and 8650 and 10900
cell count [5, 26]: 10300 and 9290 and 12200
outcome [6]: inactive
z-score [7, 27]: -0.474 (inactive)
z-score [7, 28]: -0.663
remaining NAD [19]: 10 nM (inactive)
luciferase signal [9]: 32 AU (inactive)
z-score [10]: 0.215 (inactive)
